The record followed here is PubChem BioAssay (NCATS).

Records with an inconclusive call do not appear. The source made the active and inactive calls. Calls follow the shape of the dose curve; as a rule, active = well fitted inhibition curve with a large enough effect; inconclusive = small, poorly fitted or top-dose-only effect; inactive = no such curve, though single readings can be large or run the other way. Non-standard residues stand in square brackets, D forms with d. Residues, ends and D or L forms follow the SMILES beside them. *: point of attachment. Nva = CCC[C@H](N)C(=O)O; Cbz = O=C(OCc1ccccc1)*
Potency is read from the fitted curve at half-maximal effect.

The assay in a line: BET inhibitor-based combinations targeting novel dependencies in MECOM-rearranged (r) AML: UCSD-AML1 cell line (AID 2202235). Also: nearly all actives have a fitted effect of over 40% in size.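 As to viability (% of control): plate controls were DMSO vehicle wells for no effect and blank wells for full effect.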 Conditions: UCSD-AML1 AML cells viability, CellTiter-Glo, 48 h; series mostly up to 46 µM; viability (% of control): at the top concentration. An excerpt: Ecotropic viral insertion site 1 (EVI1) is located on chromosome 3q26.2 as part of the MECOM (MDS and EVI1 complex) locus. Under normal hematopoiesis, EVI1 is a regulator of hematopoietic stem cell maintenance and self-renewal and EVI1 levels decrease as the cells differentiate. In approximately 5-10% of de novo acute myeloid leukemia (AML) EVI1 is aberrantly expressed, including Chromosomal inv(3)(q21;q26.2) or t(3;3)(q21;q26.2) alterations (MECOM-r) that account for about 50% of AML with EVI1 overexpression 31. AMLs with high levels of EVI1 have a poor prognosis and an overall survival time averaging between 10-14 months. EVI1 overexpression confers resistance in leukemia cells, highlighting the need to develop new targeted therapies for EVI1 overexpressing AMLs. Here, we performed an unbiased chemical drug screening by evaluating the single agent activity of a collection of 2,480 oncology-focused, approved and investigational drugs (NCATS Mechanism Interrogation Plates, MIPE v5.0) against a panel of seven AML cell lines. These included four MECOM-r cell-lines (AML-191, AML-194, UCSD-AML1 and HNT-34) and three non-MECOM-r AMLs (MV4-11, OCI-AML3 and SET-2). Exploiting the mechanistic redundancy built in the library, we identified target-level sensitivities in MECOM-r AML cells and relative activity as compared to other AML subtypes.
A collection of 2480 mechanistically annotated dugs (MIPE v5.0) was used to screen four 3q26.2 rearranged AML cell lines and three non-3q26.2 rearranged AML cell lines. This library purposely exploits redundancy by including multiple inhibitors of key onco-targets, while simultaneously encompassing mechanistic diversity, targeting more than 800 distinct mechanisms of action. Briefly, cells were seeded in 5 uL of growth media using a Multidrop Combi dispenser into 1536 well white polystyrene tissue culture treated plates (Corning) at a density of 500cells/well. For each cell-line, for each of the 2480 drugs in MIPE v5.0 library, an 11-point dose curve was generated via a 1536 pin-tool. Plates were incubated for 48 hr at standard incubator conditions, covered by a stainless steel gasketed lid to prevent evaporation. Cell viability was determined by luminescence based, Cell Titer Glo assay (Promega). In detail, 3 uL of Cell Titer Glo were added to each well and plates were incubated at room temperature for 15 min with a stainless-steel lid in place. Luminescence readings were taken using a Viewlux (PerkinElmer) with a 2 s exposure time per plate. Compound dose-response curves were normalized to DMSO and empty well controls on each plate. Quantitative drug activity data from dose-response curves was determined utilizing area Under the Curve (AUC) and Z-transformed AUC (Z-AUC, a mean-centering transformation applied to each individual cell-line screened).
For orientation: ATP-based viability assays read luminescence as a measure of living cells.
In the case of `CS(=O)(=O)OCCCCOS(C)(=O)=O`, the “viability (% of control)” value was 103% (inactive).

Take `CC(C)Nc1cc(-c2c[nH]c(C(=O)N[C@H](CO)c3cccc(Cl)c3)c2)c(Cl)cn1`: the Potency is 7.42 µM (active). The same measure, in the same setting: with `COc1cc(Nc2ncc3c(n2)-c2ccc(Cl)cc2C(c2c(F)cccc2OC)=NC3)ccc1C(=O)O` the figure was 0.059 µM (active).

For `Cc1cc(Nc2cc(N3CCN(C)CC3)nc(/C=C/c3ccccc3)n2)n[nH]1`, the Potency is 2.95 µM (active). Consider `CCCCC(=O)O[C@]1(C(=O)CO)[C@@H](C)C[C@H]2[C@@H]3CCC4=CC(=O)C=C[C@]4(C)[C@@]3(F)[C@@H](O)C[C@@]21C`, for which the “viability (% of control)” value is 114% (inactive).

Take `CC(C)C(=O)Nc1ncc(-c2cc(C(F)F)nn2-c2c(Cl)cccc2Cl)s1`: the “viability (% of control)” value was 118% (inactive).

Turning to `CCc1ccc(OCc2ccccc2C(=O)Nc2ccc3nc(C)cc(N)c3c2)cc1`, the Potency is 7.42 µM (active). Turning to `CCC[C@@H](C=O)NC(=O)[C@H](CC(C)C)NC(=O)[C@H](CC(C)C)NC(=O)OCc1ccccc1` (Cbz-Leu-Leu-[Nva]-aldehyde), the Potency is 3.32 µM (active).

On to `CCCCCCCCCCCCc1ccc(S(=O)(=O)Nc2nncs2)cc1`, for which the “viability (% of control)” value was 97.7% (inactive). Still for that read-out and setting: with `CCOc1ccccc1N=Nc1c(C)[nH]n(-c2nc(-c3ccccc3)cs2)c1=O` the figure was 107% (inactive). For `NC(=O)N1CCC(CC(=O)N2CCC([C@H]3c4ncc(Br)cc4CCc4cc(Cl)cc(Br)c43)CC2)CC1`, the Potency was 3.72 µM (active). The same measure, in the same setting: with `COc1cc2c(NC3CCN(CC4CCCCC4)CC3)nc(N3CCCN(C(C)C)CC3)nc2cc1OCCCN1CCCCC1` the figure was 10.5 µM (active); with `CC[C@H](C)C(=O)O[C@H]1C[C@@H](C)C=C2C=C[C@H](C)[C@H](CC[C@@H]3C[C@@H](O)CC(=O)O3)[C@H]21`, 9.34 µM (active); with `COc1cc2ncnc(-n3nc(-c4ccccn4)nc3N)c2cc1OC`, 4.68 µM (active). As to `CCC(=O)O[C@]1(C(=O)CCl)[C@@H](C)C[C@H]2[C@@H]3CCC4=CC(=O)C=C[C@]4(C)[C@@]3(F)[C@@H](O)C[C@@]21C`, the “viability (% of control)” value is 106% (inactive). On the same count and under the same terms, with `Cn1cc(-c2c[nH]c3ncnc(N4CCOCC4)c23)cn1` the figure was 106% (inactive); with `Cc1ccccc1C(C(=O)NC1CCCCC1)N(C(=O)CNc1ccc(C#N)cc1)c1cccc(F)c1` (stereo not given), 105% (inactive); with `C[C@]1(c2nc3c(C(N)=O)cccc3[nH]2)CCCN1`, 102% (inactive). In the case of `Cc1ccc([N+](=O)[O-])cc1S(=O)(=O)N(C)/N=C/c1cnc2ccc(Br)cn12`, the Potency is 0.166 µM (active). Still for that read-out and setting: the result for `Cc1ncc(-c2ccnc(Nc3ccc(S(C)(=O)=O)cc3)n2)n1C(C)C` reads 1.32 µM (active).

`CC(C)Nc1cc(C(F)(F)F)cc2nc(NC(=O)c3cccnc3)nn12`: the “viability (% of control)” value was 78.9% (inactive). The same measure, in the same setting: the result for `Cn1ccc2cc3c(cc21)CCN3C(=O)Nc1cccnc1` reads 110% (inactive).

On to `CC(C)(C)C(=O)Oc1ccc2c(c1)nc(NC(=O)c1cccc([N+](=O)[O-])c1)n2CCCO`, for which the “viability (% of control)” value is 94% (inactive). On the same count and under the same terms, the result for `Cc1nn(C)c2c1C(c1ccc(C(F)(F)F)cc1)C(C#N)=C(N)O2` (stereo not given) reads 87.3% (inactive); that for `O=[N+]([O-])c1ccc(Nc2ccccc2-c2ccccc2)c2nonc12`, 107% (inactive). The same measure, in the same setting: the result for `COc1cccc(-c2ccc(NC(=O)C3=C(C(=O)O)CCC3)c(F)c2)c1` reads 109% (inactive). For the compound `COc1ccc(CC2SC(=O)NC2=O)cc1C(=O)NCc1ccc(C(F)(F)F)cc1` (stereo not given), the “viability (% of control)” value was 110% (inactive). Same read-out and setting: with `COc1ccccc1C(=O)Nc1cc2c(cc1N1CCCCC1)n(C)c(=O)n2C` the figure was 95.5% (inactive); with `O=C(Nc1cccc(Br)c1)c1cccc(S(=O)(=O)N2CCCCCC2)c1`, 124% (inactive); with `O=C(O)CCCc1c[nH]c2ccccc12`, 107% (inactive). Take `CN(C)CC(=O)N1CCC(c2ccc(NC(=O)c3ncc(C#N)[nH]3)c(C3=CCCCC3)c2)CC1`: the Potency was 5.25 µM (active). Turning to `CC1(C)Cc2c(-c3ccccc3)c(-c3ccc(Cl)cc3)c(CC(=O)O)n2C1`, the “viability (% of control)” value is 94.2% (inactive). As to `COc1cc2ncnc(Nc3cccc(Cl)c3)c2cc1OC`, the Potency was 18.6 µM (active). The same measure, in the same setting: the result for `CNC(=O)c1ccc(Nc2ncc(C(F)(F)F)c(NCc3nccnc3N(C)S(C)(=O)=O)n2)cc1` reads 2.63 µM (active). Regarding `CCCc1cc(C(N)=S)ccn1`, the “viability (% of control)” value was 115% (inactive). Turning to `CNC(=O)c1cc(Oc2ccc(NC(=O)Nc3cc(C(C)(C)C)nn3-c3ccc4ncccc4c3)c(F)c2)ccn1`, the Potency was 16.6 µM (active).

In the case of `Cc1c(CCOc2ccc(C(=O)O)cc2)c2cc(Cl)ccc2n1C(c1ccccc1)c1ccccc1`, the “viability (% of control)” value was 98% (inactive). In the case of `CC[C@H](C=C[C@@H](C)[C@H]1CC[C@H]2[C@@H]3CC=C4C[C@@H](O)CC[C@]4(C)[C@@H]3CC[C@]12C)C(C)C`, the “viability (% of control)” value is 108% [at 15.6 µM] (inactive). For the compound `COc1ccccc1N1CCN(CC(O)COc2cccc3ccccc23)CC1` (stereo not given), the Potency is 5.25 µM (active). Take `CCC1=C(C)CN(C(=O)NCCc2ccc(S(=O)(=O)NC(=O)NC3CCC(C)CC3)cc2)C1=O` (stereo not given): the “viability (% of control)” value was 106% (inactive).
